In ChEMBL document CHEMBL2218924, “A broad activity screen in support of a chemogenomic map for kinase signalling research and drug discovery” (Biochem J, 2013) one finds residual activity data, which are given here for eight compounds.

The target of test [1] is T1, Protein kinase C zeta type (Homo sapiens) (UniProt Q05513).
T1 sequence (whole entry): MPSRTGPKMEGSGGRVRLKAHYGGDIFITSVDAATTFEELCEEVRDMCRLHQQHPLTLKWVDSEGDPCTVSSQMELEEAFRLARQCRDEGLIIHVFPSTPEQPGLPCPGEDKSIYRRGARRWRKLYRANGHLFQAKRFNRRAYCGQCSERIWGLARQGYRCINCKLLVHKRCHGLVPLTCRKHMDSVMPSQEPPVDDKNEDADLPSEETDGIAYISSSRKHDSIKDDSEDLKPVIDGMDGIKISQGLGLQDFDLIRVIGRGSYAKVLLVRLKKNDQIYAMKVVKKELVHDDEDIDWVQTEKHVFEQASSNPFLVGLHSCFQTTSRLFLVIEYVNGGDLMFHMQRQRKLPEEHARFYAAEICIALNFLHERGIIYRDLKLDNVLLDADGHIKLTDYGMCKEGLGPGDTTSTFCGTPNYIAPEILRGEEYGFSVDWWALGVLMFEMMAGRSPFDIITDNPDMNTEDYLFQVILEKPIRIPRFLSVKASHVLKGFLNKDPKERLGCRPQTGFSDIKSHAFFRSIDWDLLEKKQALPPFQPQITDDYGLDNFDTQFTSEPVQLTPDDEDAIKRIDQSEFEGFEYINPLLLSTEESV
To be noted: at 1 µM.

For test [2], the target named is T2, Mitogen-activated protein kinase kinase kinase 5 (Homo sapiens) (UniProt Q99683).
T2 sequence (whole entry): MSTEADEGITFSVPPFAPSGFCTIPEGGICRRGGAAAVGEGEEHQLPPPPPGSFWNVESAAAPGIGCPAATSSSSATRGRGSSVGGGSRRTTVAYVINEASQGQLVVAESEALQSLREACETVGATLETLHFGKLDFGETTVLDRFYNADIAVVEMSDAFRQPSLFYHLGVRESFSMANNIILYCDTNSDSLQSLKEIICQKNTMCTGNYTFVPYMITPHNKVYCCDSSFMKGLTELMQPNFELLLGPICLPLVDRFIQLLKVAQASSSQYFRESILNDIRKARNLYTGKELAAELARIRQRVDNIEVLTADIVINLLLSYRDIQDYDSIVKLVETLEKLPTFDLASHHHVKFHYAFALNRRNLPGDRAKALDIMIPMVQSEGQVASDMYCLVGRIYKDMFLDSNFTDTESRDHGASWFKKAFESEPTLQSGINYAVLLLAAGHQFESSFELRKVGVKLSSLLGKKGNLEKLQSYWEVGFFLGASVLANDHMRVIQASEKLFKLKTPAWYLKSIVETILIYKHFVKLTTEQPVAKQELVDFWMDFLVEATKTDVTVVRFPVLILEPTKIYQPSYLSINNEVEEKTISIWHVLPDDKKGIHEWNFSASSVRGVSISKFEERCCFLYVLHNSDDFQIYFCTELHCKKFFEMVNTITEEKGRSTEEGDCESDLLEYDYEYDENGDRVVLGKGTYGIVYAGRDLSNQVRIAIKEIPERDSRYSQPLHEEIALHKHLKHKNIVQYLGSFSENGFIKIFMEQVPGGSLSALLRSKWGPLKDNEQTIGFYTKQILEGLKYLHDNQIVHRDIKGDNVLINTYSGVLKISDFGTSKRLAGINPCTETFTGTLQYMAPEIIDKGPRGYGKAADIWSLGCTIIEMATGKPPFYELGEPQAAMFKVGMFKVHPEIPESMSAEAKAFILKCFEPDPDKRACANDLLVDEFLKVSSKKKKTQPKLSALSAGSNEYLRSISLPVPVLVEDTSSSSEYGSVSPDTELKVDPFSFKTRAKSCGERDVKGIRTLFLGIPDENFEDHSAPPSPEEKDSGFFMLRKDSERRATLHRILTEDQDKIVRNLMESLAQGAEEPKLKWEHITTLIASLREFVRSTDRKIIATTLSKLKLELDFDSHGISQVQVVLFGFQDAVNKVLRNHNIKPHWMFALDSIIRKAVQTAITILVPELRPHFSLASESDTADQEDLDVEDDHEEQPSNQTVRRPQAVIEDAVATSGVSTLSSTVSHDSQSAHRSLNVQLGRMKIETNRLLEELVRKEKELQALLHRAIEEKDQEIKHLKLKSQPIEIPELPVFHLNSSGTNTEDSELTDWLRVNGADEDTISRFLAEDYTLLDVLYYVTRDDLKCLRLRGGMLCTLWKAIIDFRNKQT
The note with it: at 10 µM.

Test [3] addresses Tyrosine-protein kinase ABL1 (Homo sapiens) (UniProt P00519). The note with it: at 1 µM.
For test [4] the target is unchanged. The note with it: at 10 µM.
In test [5] the target is Tyrosine-protein kinase ABL2 (Homo sapiens) (UniProt P42684). The note with it: at 1 µM.
Sequence of Tyrosine-protein kinase ABL2 (Homo sapiens) (P42684 whole entry): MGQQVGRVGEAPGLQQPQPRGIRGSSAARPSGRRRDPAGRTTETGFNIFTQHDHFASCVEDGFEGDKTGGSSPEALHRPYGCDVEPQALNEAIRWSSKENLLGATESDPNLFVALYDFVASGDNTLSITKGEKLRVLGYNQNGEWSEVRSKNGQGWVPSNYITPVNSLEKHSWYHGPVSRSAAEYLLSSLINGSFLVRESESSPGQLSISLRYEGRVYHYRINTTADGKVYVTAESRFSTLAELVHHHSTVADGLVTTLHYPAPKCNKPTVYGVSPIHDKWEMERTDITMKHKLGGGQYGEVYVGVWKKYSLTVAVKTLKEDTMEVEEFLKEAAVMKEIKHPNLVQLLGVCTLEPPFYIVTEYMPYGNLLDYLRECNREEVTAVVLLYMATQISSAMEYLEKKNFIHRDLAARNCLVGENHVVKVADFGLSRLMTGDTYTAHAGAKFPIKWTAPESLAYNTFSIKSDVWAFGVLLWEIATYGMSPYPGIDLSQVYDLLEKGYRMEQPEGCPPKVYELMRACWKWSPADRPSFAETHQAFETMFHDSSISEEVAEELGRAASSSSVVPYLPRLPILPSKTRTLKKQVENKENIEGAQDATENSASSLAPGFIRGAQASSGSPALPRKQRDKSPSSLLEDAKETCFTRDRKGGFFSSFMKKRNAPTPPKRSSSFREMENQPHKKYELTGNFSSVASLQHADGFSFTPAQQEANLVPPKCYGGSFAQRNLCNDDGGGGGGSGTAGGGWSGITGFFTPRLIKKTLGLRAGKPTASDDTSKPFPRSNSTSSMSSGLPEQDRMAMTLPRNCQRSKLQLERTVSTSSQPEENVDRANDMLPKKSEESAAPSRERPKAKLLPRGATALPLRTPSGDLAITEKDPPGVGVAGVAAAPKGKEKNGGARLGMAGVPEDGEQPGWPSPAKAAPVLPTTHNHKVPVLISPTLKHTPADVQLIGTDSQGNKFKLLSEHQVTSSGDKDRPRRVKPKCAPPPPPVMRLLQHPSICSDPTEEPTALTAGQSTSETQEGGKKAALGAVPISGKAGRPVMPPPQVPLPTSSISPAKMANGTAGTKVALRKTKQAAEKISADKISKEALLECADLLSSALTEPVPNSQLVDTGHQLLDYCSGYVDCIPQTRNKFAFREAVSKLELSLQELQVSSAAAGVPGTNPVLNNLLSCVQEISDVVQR
Test [6] shares this target. The note with it: at 10 µM.
For test [7], the target named is T3, Aurora kinase A (Homo sapiens) (UniProt O14965).
T3 sequence (whole entry): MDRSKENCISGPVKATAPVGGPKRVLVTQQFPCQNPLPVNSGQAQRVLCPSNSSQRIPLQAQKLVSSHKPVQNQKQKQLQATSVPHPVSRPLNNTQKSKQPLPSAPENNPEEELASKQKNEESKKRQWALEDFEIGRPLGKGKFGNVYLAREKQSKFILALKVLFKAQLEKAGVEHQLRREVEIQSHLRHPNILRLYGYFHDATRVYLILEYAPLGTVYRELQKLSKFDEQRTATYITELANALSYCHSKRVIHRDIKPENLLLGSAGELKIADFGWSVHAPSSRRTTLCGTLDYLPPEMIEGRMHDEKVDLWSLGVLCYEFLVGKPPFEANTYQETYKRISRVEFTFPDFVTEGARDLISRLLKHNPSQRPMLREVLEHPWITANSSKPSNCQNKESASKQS
To be noted: at 1 µM.

Test [8] deals with T3, Aurora kinase A (Homo sapiens). The note with it: at 10 µM.
Test [9] deals with Aurora kinase B (Homo sapiens) (UniProt Q96GD4). To be noted: at 1 µM.
Sequence of Aurora kinase B (Homo sapiens) (Q96GD4 whole entry): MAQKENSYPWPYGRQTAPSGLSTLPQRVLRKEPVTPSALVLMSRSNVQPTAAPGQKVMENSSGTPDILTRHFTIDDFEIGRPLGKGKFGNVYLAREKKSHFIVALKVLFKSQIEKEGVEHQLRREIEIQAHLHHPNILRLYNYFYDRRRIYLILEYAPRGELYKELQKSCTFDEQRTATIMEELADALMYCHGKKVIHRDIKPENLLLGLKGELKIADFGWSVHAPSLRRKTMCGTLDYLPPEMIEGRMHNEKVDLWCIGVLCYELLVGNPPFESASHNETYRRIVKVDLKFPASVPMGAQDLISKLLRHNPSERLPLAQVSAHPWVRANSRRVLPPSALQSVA
Test [10] shares this target. To be noted: at 10 µM.
Test [11] has as its target T4, Aurora kinase C (Homo sapiens) (UniProt Q9UQB9).
T4 sequence (whole entry): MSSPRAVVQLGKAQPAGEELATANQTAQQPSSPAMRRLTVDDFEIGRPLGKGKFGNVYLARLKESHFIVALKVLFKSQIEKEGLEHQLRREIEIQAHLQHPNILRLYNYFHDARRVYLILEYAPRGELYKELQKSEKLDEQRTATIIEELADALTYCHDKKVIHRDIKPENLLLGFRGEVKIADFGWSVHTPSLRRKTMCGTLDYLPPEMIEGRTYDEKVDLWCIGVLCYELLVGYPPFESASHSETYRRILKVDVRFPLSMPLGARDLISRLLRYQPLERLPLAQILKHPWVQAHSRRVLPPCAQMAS
To be noted: at 1 µM.

Test [12] has as its target T4, Aurora kinase C (Homo sapiens). To be noted: at 10 µM.
Test [13] concerns the target Tyrosine-protein kinase receptor UFO (Homo sapiens) (UniProt P30530). To be noted: at 1 µM.
For test [14] the target is unchanged. The note with it: at 10 µM.
The target of test [15] is Protein-tyrosine kinase 6 (Homo sapiens) (UniProt Q13882). The note with it: at 1 µM.
Sequence of Protein-tyrosine kinase 6 (Homo sapiens) (Q13882 whole entry, looked up): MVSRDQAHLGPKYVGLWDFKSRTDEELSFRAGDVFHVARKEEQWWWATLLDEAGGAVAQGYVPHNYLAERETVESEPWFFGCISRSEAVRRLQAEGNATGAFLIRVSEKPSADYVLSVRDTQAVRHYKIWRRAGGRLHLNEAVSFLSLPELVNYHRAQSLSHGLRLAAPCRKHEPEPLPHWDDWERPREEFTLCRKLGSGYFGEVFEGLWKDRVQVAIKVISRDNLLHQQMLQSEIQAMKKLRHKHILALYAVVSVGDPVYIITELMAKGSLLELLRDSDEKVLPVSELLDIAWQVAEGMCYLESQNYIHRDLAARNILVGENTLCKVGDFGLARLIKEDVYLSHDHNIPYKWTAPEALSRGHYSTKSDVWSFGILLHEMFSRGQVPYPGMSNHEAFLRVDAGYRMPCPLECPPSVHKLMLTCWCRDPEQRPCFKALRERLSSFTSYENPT
For test [16] the target is unchanged. To be noted: at 10 µM.
The target of test [17] is Tyrosine-protein kinase BTK (Homo sapiens) (UniProt Q06187). The note with it: at 1 µM.
Sequence of Tyrosine-protein kinase BTK (Homo sapiens) (Q06187 whole entry): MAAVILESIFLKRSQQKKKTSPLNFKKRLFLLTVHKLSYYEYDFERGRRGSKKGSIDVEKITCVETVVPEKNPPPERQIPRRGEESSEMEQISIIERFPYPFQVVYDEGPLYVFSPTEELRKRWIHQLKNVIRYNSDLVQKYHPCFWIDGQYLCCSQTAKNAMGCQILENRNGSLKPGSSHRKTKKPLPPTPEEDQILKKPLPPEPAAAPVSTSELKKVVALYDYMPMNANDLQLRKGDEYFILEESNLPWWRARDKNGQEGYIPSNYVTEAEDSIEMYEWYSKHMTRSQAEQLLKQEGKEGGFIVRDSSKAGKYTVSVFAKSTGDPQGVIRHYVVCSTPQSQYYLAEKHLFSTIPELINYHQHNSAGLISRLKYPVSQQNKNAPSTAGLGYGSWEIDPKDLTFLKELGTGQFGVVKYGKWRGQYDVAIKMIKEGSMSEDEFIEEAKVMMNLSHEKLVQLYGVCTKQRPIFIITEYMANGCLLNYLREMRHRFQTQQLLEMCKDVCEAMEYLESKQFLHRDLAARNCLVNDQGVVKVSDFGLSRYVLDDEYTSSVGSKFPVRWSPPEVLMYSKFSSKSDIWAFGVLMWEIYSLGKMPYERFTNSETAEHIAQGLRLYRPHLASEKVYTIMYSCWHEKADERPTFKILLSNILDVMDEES
For test [18] the target is unchanged. The note with it: at 10 µM.
For test [19], the target named is Tyrosine-protein kinase Blk (Homo sapiens) (UniProt P51451). To be noted: at 1 µM.
Sequence of Tyrosine-protein kinase Blk (Homo sapiens) (P51451 2-505 limits assumed): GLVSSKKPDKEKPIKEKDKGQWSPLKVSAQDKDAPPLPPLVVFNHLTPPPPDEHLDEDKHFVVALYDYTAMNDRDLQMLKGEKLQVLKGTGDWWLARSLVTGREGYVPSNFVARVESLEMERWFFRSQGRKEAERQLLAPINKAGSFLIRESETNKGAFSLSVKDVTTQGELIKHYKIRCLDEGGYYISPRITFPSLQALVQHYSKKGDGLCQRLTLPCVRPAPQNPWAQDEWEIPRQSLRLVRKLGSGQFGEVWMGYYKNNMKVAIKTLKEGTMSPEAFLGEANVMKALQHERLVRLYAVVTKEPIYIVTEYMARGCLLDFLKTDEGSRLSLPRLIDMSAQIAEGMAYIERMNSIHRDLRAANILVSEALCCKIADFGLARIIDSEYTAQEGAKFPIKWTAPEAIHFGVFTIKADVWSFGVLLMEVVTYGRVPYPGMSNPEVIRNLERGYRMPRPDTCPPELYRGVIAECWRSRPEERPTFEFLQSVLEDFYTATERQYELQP
For test [20] the target is unchanged. The note with it: at 10 µM.

The structures appear in SMILES notation.

Sequence of Tyrosine-protein kinase receptor UFO (Homo sapiens) (P30530 whole entry): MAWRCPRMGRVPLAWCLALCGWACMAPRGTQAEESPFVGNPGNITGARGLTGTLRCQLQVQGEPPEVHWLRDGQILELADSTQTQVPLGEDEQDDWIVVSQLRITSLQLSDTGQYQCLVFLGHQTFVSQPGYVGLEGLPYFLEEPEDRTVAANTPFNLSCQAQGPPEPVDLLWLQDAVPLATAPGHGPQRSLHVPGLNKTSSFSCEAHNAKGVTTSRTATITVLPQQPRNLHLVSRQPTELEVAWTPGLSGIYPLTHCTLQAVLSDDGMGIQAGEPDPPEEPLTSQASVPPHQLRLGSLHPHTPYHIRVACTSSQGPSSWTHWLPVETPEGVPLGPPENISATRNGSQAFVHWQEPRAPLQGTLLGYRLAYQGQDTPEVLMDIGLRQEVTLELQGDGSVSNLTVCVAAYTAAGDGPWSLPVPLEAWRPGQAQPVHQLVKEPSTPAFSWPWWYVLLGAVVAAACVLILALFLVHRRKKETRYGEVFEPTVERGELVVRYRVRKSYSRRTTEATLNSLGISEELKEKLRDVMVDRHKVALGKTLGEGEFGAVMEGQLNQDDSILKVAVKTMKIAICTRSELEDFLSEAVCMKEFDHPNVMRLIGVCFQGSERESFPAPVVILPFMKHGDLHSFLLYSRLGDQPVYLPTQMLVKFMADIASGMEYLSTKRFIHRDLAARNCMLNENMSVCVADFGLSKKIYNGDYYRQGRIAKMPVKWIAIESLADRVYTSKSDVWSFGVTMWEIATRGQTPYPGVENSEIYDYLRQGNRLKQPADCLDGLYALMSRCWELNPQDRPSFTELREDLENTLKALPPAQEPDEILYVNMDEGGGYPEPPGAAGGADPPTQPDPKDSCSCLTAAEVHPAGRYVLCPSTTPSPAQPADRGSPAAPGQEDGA

For `COC(=O)[C@@]1(O)C[C@H]2O[C@]1(C)n1c3ccccc3c3c4c(c5c6ccccc6n2c5c31)C(=O)NC4`, the residual activity in [1] was 52% (inactive); in test [2], 0%; in [3] it was 80%; in [4], 51%; in [5] it was 79%; in test [6], 35%. Moreover, the residual activity was 2% in test [7]; -1% in test [8]; 0% in test [9]; 0% in test [10]; 2% in test [11]; 1% in test [12]. Moreover, the residual activity in test [13] is 4%; in [14], -3%; in test [15], 19%; in test [16] it was 1%; in [17], -1%; in test [18], -1%. The residual activity in test [19] was determined as 1%; in test [20], 0%.
Take `O=c1[nH]c2ccccc2n1C1CCN(Cc2ccc(-c3nc4cc5[nH]cnc5cc4nc3-c3ccccc3)cc2)CC1`: the residual activity in test [1] was 109% (inactive); in [2], 96%; in test [3], 114%; in test [4], 137%; in test [5], 117%; in test [6] it was 89%. Besides, the residual activity in test [7] came to 70%; in test [8], 92%; in [9], 116%; in [10], 77%; in test [11] it was 108%; in [12], 86%. Moreover, the residual activity in test [13] turned out to be 77%; in [14], 64%; in test [15] it was 110%; in test [16], 79%; in test [17], 91%; in test [18], 76%. In addition, the residual activity was 94% in test [19] and 50% in [20].
Turning to `CCn1cnc2c(Nc3cccc(Cl)c3)nc(N[C@@H]3CCCC[C@@H]3N)nc21`, the residual activity in test [2] is 89%; in [3] it was 95%; in [4], 40%; in [5], 62%; in [6], 13%; in test [7] it was 85%. The residual activity in [8] amounted to 68%; in test [9] it was 21%; in test [10], 1%; in test [11], 22%; in [12], 3%; in test [13], 78%. Further, the residual activity in test [14] was found to be 21%; in test [15], 94%; in [16], 34%; in test [17], 71%; in test [18], 9%; in test [19] it was 14%. In addition, in test [20], the residual activity stood at 2%.
As for `CC(C)(C)c1cc(C=C(C#N)C#N)cc(Br)c1O`, the residual activity is 99% (inactive) in [1]; 109% in test [2]; 80% in test [3]; 4% in test [4]; 51% in [6]; 104% in test [7]. For the same compound, the residual activity was determined as 122% in test [8]; 108% in [9]; 45% in test [10]; 115% in test [11]; 99% in test [12]; 108% in test [13]. The residual activity in [15] stood at 109%; in test [16], 110%; in [19], 99%; in test [20] it was 36%.
On to `O=C1Nc2ccc3ncsc3c2/C1=C/c1c[nH]cn1`, for which the residual activity in test [1] is 86% (inactive); in [2], 7%; in [3] it was 66%; in test [4] it was 20%; in test [5], 82%; in test [6], 33%. In addition, the residual activity was 0% in test [7]; -2% in test [8]; 2% in test [9]; 0% in test [10]; 18% in [11]; -1% in test [12]. Besides, the residual activity amounted to 26% in test [13]; 8% in [14]; 66% in test [15]; 34% in test [16]; 88% in test [17]; 47% in test [18]. Further, the residual activity in test [19] is 44%; in test [20] it was 5%.
Regarding `O=C1c2ccccc2-c2nc3nnnn3nc21`, the residual activity in [1] is 113% (inactive); in [2] it was 143%; in [3], 107%; in test [4], 112%; in [6], 113%; in [7] it was 71%. For the same compound, the residual activity in test [13] was found to be 81%; in test [14], 42%; in [19] it was 79%; in [20], 47%.
As for `C[S+]([O-])c1ccc(-c2nc(-c3ccc(F)cc3)c(-c3ccncc3)[nH]2)cc1` (configuration not stated), the residual activity in [1] was 108% (inactive); in [2], 105%; in [4], 72%; in test [6], 55%; in test [7] it was 117%; in [8], 118%. Besides, the residual activity came to 102% in test [9]; 80% in test [10]; 115% in [11]; 108% in test [12]; 122% in [13]; 119% in test [14]. The residual activity worked out at 59% in test [15]; 7% in test [16]; 94% in test [17]; 101% in test [19]; 55% in [20].
With `O=[N+]([O-])/C=C/c1ccc2c(c1)OCO2`, the residual activity in [1] was 93% (inactive); in test [2] it was 90%; in test [3], 96%; in [4], 86%; in [5], 104%; in test [6], 92%. Further, the residual activity in [7] amounted to 99%; in [8] it was 109%; in [9], 108%; in test [10], 90%; in [11], 102%; in [12] it was 77%. Besides, the residual activity in test [13] stood at 69%; in test [14], 81%; in [15] it was 113%; in test [16] it was 105%; in test [17], 96%; in test [18] it was 102%. Moreover, the residual activity in [19] was 120%; in test [20] it was 96%.
